# High-throughput results as filed in PubChem.
# JMJD2A Tudor inh – inhibitors of human JMJD2A Tudor domain. O75164. AlphaScreen JMJD2A-Tudor / H3K4me3 peptide binding. Potency, µM (top dose mostly 114 µM), for inactives: at the highest dose activity change, negative = inhibition, usual class: inhibitors. actives 4.4% (n = 390,000). AID 504339; further: on the % scale 0 is the no-effect control and ±100 the full control effect; nearly all actives have a fitted effect of over 50% in size
# BAZ2B block – blocks human BAZ2B; Q9UIF8; AlphaScreen BAZ2B-H3K14Ac peptide displacement; Potency, µM (series often up to 114 µM), inactives show at the top dose activity change, negative = inhibition, hits mostly inhibitors; actives 4.4% (n = 360,000); further: on the % scale 0 is the no-effect control and ±100 the full control effect; nearly all actives have a fitted effect of over 60% in size
#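 Compounds, titrated to a top concentration of 110 uM, were incubated 30 min at room temperature with preformed BAZ2B/acetyl-K14 H3 peptide complex (50 nM each). Proximity signal was measured by AlphaScreen after 20 min with beads.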
# Sfp inh – inhibitors of Bacillus subtilis Sfp phosphopantetheinyl transferase; actives 3.5% (n = 310,000); Biochemical Sfp PPTase activity, qHTS; Q9F4F7; Potency, µM, for the others: largest response in the series, negative = inhibition, most hits filed as inhibitors;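 further: the enzyme is Sfp with the accession as filed and its product quenches rhodamine fluorescence; 0% = enzyme reaction without inhibitor and -100% = no enzyme wells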
#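 Compounds were incubated with enzyme (final 15 nM) for 15 min at room temperature before substrate addition started the reaction. Fluorescence at 525 nm excitation, 598 nm emission was recorded immediately and after 30 minutes.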
# HP1b chromo inh – inhibitors of HP1-beta chromodomain binding to methylated histone tails | P83916 | AlphaScreen HP1-beta / biotin-H3K9me3 peptide binding | Potency, µM (titrated, usually from 114 µM), without a hit: at the highest dose activity change, negative = inhibition, actives largely listed as inhibitors | actives 0.56% (n = 390,000) | AID 540317; further: nearly all actives have a fitted effect of over 70% in size
# Target sequence (P83916 whole entry, looked up): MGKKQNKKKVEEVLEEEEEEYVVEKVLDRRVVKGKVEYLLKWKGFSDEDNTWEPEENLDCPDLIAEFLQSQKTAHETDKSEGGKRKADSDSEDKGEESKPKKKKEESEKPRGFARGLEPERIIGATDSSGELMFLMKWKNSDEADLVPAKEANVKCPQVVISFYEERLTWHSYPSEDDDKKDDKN
#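 HP1-beta protein (50 nM final) preincubated 30 min at room temperature with biotinylated H3(1-18)K9me3 peptide (50 nM) in PBS pH 7.4, 0.01% Tween-20, then compound added for 30 min. AlphaScreen streptavidin donor/nickel chelate acceptor beads (10 ug/mL final), 30 min dark, luminescence read.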
# L3MBTL1 inh – L3MBTL1 (human) inhibition; AlphaScreen L3MBTL1–H3K9me1 peptide binding; Potency, µM (series often up to 57.1 µM), for the others: top-dose activity, negative = inhibition, actives largely listed as inhibitors; actives 0.66% (n = 230,000); AID 485360; further: on the % scale 0 is the no-effect control and ±100 the full control effect; nearly all actives have a fitted effect of over 60% in size
#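 L3MBTL1 50 nM + b-AHA-H3(1-15)K9me1 75 nM, 30 min RT; compound added, 30 min RT; streptavidin donor/Ni-chelate acceptor beads 10 ug/mL each final, 30 min RT dark; AlphaScreen read.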
# G9a inh – G9a (human) methyltransferase inhibition; G9a H3K9 monomethylation, AlphaScreen, 2 h; Potency, µM (top dose mostly 102 µM), for inactives: top-dose activity, negative = inhibition, actives largely listed as inhibitors; actives 8.8% (n = 350,000); AID 504332; further: on the % scale 0 is the no-effect control and ±100 the full control effect; nearly all actives have a fitted effect of over 75% in size
# Target sequence (Q96KQ7 913-1193 limits assumed): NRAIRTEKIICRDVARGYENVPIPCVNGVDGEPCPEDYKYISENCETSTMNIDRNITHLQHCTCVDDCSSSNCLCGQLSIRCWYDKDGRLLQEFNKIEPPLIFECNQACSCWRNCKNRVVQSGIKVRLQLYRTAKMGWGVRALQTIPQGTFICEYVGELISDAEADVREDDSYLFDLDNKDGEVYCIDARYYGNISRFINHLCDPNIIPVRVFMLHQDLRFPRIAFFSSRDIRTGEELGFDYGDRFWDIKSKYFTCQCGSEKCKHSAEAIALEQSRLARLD
#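 AlphaScreen read-out: biotin-H3K9 peptide (500 nM) methylation by 20 nM enzyme with 20 uM SAM, 2 h at room temperature after 15 min compound preincubation; anti-monomethyl H3K9 antibody plus donor/acceptor beads, 10 min dark.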
# The depositor's hits bear a star; ? = inconclusive; nt = no result given; [ ] = another dose, or the depositor's remark. Compounds with a hit are over-represented: about 12% of the library has one in this group of screens. The call rests on the fitted dose curve; in most records, active means well fitted curve in the direction sought with a large enough effect; inconclusive means small, poorly fitted or top-dose-only effect, or another doubt; inactive means no such curve, though single readings can be large; an effect the other way counts as inactive or inconclusive. Potency means the concentration at half of the fitted maximal effect.
SMILES,JMJD2A Tudor inh,BAZ2B block,Sfp inh,HP1b chromo inh,L3MBTL1 inh,G9a inh
COc1cc(C2C(C#N)=C(N)Oc3c2oc(CO)cc3=O)cc(OC)c1OC (stereo not drawn),7.08µM*,1.3%,-7.5%,-12.5%,-3.4%,?
Cc1ccc(C(=O)Oc2coc(CSc3nnc(NC(=O)c4cccs4)s3)cc2=O)cc1,-35.7%,-37.4%,1.3%,30.2%,?,12.6µM*
COc1cccc(C2C(C(=O)c3cc4ccccc4o3)=C(O)C(=O)N2c2cc(C)on2)c1OC (stereo not drawn),?,-28.1%,19.0%,1.7%,-4.1%,44.7µM*
COCCNC(=O)C1CCN(Cc2cccc(OCc3ccccc3)c2)CC1,0.794µM*,?,-8.6%,?,-0.5%[2.29 µM],22.1%[0.501 µM]
Cc1ccc(-c2ccc(CCC(=O)O)n2-c2cccc(O)c2)cc1,?,?,5.9%,-4.1%,nt,14.1µM*
Nc1nn2c(-c3ccccc3)cc(=O)[nH]c2c1N=Nc1ccc(Br)cc1,28.2µM*,-37.2%,-8.2%,?,-1.9%,17.8%[59 µM]
C[C@H]([C@H](C)N1CC(=O)NC(=O)C1)N1CC(=O)NC(=O)C1,nt,nt,?,nt,nt,2.24µM*
O=C(NCCCN1CCOCC1)c1ccc2c(c1)N(Cc1ccccc1)CCS2,?,?,-6.7%,-4.1%,-22.4%,0.4%[12.7 µM]
COc1cc(/C=C/C(=O)N2CCN(CC(=O)N3CCCC3)CC2)cc(OC)c1OC,nt,nt,17.4%,nt,nt,-30.1%[12.7 µM]
CC(=O)Nc1ccc(NC(=O)C(C)OC(=O)C2CCCCC2)cc1 (stereo not drawn),-13.5%,2.1%,nt,15.3%,0.9%,1.9%[12.7 µM]
CCOC(=O)/C(=C\c1ccc(Cl)cc1)c1nc2sc(C)c(C)c2c(=O)[nH]1,?,-7.7%,39.8µM*,?,-2.2%,25.1µM*
CC(C)C[C@H](NC(=O)c1[nH]cnc1C(=O)N[C@@H](C)C(=O)OC(C)(C)C)C(=O)OC(C)(C)C,-17.9%,8.9%,33.3%,45.6%,nt,26.5%[12.7 µM]
COCCSc1nnc(NC(=O)C2CC(=O)N(c3ccc(C)cc3)C2)s1 (stereo not drawn),-6.8%,-15.0%,4.4%,28.1%,4.9%,nt
Cc1cc(C)cc(N2C(=O)CS(=O)(=O)C23C(=O)N(C)c2ccccc23)c1 (stereo not drawn),-17.5%,0.0%[57.1 µM],nt,-3.1%,nt,?
c1cncc(-c2nc(NCCCn3ccnc3)c3ccccc3n2)c1,20µM*,10µM*,20.2%,21.3%,nt,-24.8%
Cc1ccccc1NC(=O)NC1(C(=O)N2CCC(C(N)=O)CC2)CCCCC1,-4.9%,-1.5%,27.0%,6.6%,nt,16.0%
COC/C=C/C1=CC2=CC(=O)C(C)(OC(=O)C3CCCC3)C(=O)C2=CO1 (stereo not drawn),63.1µM*,56.2µM*,79.4µM*,?,nt,?
COC(=O)c1c(NC(=S)Nc2ccc(C(=O)N3CCOCC3)cc2)sc2c1CCC2,-16.3%,-23.3%,?,9.8%,-0.1%,50.1µM*
Cc1nnc(NN)n(N)c1=O,31.6µM*,11.0%,10µM*,22.4µM*,7.7%,nt
O=C(Nc1cccc(S(=O)(=O)N2CCOCC2)c1)C1=NN(c2ccccc2)C(=O)CC1,-15.9%,-8.1%[57.1 µM],7.4%,20.6%,nt,1.4%
O=C(CCC(=O)c1ccc(-c2ccccc2)cc1)Nc1cccnc1,-12.0%,-9.5%,-4.3%,42.6%,nt,50.1µM*
CCCCCCCOC(=O)C[N+](C)(C)CCOC1CC2CCC1(C)C2(C)C (stereo not drawn),-22.9%,-6.1%,50.1µM*,16.0%,23.6%,9.8%[59 µM]
S=C(NCc1ccccc1)Nc1cccc2cnccc12,-11.3%,-22.8%,56.2µM*,-9.9%,nt,22.4µM*
COCCCNC(=O)c1ccc2c3c(onc13)-c1ccccc1C2=O,50.1µM*,20µM*,56.2µM*,?,-25.1%,nt
O=C(O)c1ccc(N=NNc2cccc([N+](=O)[O-])c2)cc1,-16.1%,-29.6%,6.2%,-4.0%,-3.1%,44.7µM*
SMILES,JMJD2A Tudor inh,BAZ2B block,Sfp inh,HP1b chromo inh,L3MBTL1 inh,G9a inh
CN(C)S(=O)(=O)c1cccc(NC(=O)CNCC2CCCCC2)c1,22.4µM*,?,?,-27.6%,0.1%,14.1µM*
CN(C)c1cccc(C(=O)Nc2nc3ccc(S(=O)(=O)N4CCCC4)cc3s2)c1,-32.1%,-6.1%,nt,32.3%[57 µM],nt,?
COc1ccc(-c2nnc3sc(C(C)N4C(=O)c5ccccc5C4=O)nn23)cc1 (stereo not drawn),17.8µM*,-5.8%,-9.1%,0.3%,-21.0%,?
CCCC[C@]12Cc3cc(OC)c(OC)cc3C(O1)C1=C(O2)C(=O)c2ccccc2C1=O,nt,7.08µM*,-24.2%,nt,nt,nt
COc1ccc(C2=CC3=C(Br)C(=O)C(C)(OC(=O)c4ccco4)C(=O)C3=CO2)cc1 (stereo not drawn),28.2µM*,44.7µM*,?,?,nt,?
O=S(=O)(CS(=O)(=O)c1ccccc1)c1ccccc1,-15.2%,nt,nt,47.1%,nt,nt
COc1cccc(C2=NS(=O)(=O)N(C)C(C(=O)Nc3cccc(O)c3)=C2)c1,-35.8%,-37.3%,nt,7.4%,nt,14.1µM*
O=C(CSCC(=O)OCn1nnc2ccccc2c1=O)Nc1ccc(Cl)cc1,0.7%,-22.3%,-10.1%,25.2%,3.1%,44.7µM*
COc1ccc(Cn2c(-c3ccccc3C)nc3c(c(=O)c4ccccc4n3C)c2=O)cc1,9.2%,nt,nt,38.2%,nt,nt
Cn1cnc2c(=O)oc3ccc(S(=O)(=O)Nc4ccc(F)cc4)cc3c21,-10.7%,-8.9%,nt,-16.7%,nt,-13.4%[59 µM]
COc1ccc2c(C)cc(SCC(=O)Nc3nsc(-c4ccccc4C)n3)nc2c1,-9.3%,?,nt,21.7%,nt,-25.8%[59 µM]
O=C(CC1C(=O)NCCN1Cc1ccccc1F)NC1CCCCCC1 (stereo not drawn),nt,-2.5%,2.2%,nt,nt,nt
Cc1ccc(NC2=C/C(=N/S(=O)(=O)c3cccs3)c3ccccc3C2=O)cc1,-28.0%[57.1 µM],?,-0.6%,?,?,2.82µM*
COc1cc(/C=N/n2cnnc2)ccc1OC(=O)c1ccco1,-11.7%,-30.2%,14.8%,19.4%,-8.1%,0.9%
O=C(CN1CCN(Cc2ccc(Cl)cc2)CC1)N1CCc2ccccc21,-13.0%,-22.5%,3.1%,13.4%,nt,-20.2%
O=C1CC(c2ccc(Cl)cc2)CC(=O)C1CS(=O)(=O)c1ccccc1 (stereo not drawn),-15.8%[11.4 µM],79.4µM*,-94.3%,-24.5%,nt,3.98µM*
CC(=O)c1ccc(N2CCc3ccccc3C2)c([N+](=O)[O-])c1,?,?,28.2µM*,-18.4%,-4.6%,nt
CCC(C)N(C(=O)c1csnn1)C(C(=O)NCc1ccc(F)cc1)c1ccccc1F (stereo not drawn),-2.8%,-2.1%,0.6%,5.2%,nt,10.0%
CSc1nsc(SCC(=O)NCc2ccccc2)n1,-14.7%,0.4%,15.7%,31.3%,nt,39.8µM*
CN1Cc2c(N)cccc2[C@H](c2ccccc2)C1,nt,nt,4.6%,nt,nt,12.7%[21.5 µM]
